Molecules are shown by their SMILES. The source made the active and inactive calls. Rule for the calls: active = hit-call score of the fitted dose curve at least 0.9, where 1 is the maximum; inactive = score below 0.9.

As usually defined, the AC50 is the concentration giving half of the maximal activity seen.

Chain of Hepatocyte nuclear factor 6 (Homo sapiens) (Q9UBC0 whole entry, looked up): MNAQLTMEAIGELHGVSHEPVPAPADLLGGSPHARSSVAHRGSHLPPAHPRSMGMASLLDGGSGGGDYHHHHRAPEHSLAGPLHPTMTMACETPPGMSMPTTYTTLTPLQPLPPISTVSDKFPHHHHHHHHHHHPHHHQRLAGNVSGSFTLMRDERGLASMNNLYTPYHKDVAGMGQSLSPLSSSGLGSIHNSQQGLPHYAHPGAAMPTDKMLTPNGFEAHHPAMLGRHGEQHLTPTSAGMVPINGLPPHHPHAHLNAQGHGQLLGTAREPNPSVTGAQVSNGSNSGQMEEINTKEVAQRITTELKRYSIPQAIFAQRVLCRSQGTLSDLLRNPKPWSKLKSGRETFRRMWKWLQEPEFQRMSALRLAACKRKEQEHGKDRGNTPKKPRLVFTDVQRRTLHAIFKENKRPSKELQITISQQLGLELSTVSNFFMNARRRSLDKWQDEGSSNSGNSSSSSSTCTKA

This test addresses Hepatocyte nuclear factor 6 (Homo sapiens) (UniProt Q9UBC0). Nature of the test: ATG_HNF6_CIS: Attagene CIS-FACTORIAL HepG2 Assay for human Hepatocyte Nuclear Factor 6 (HNF6) (AID 2282952). The conditions noted are these: HepG2 Attagene cis-factorial HNF6 reporter transcription; actives raise or lower the signal. As to the method: ATG_CIS is a cell-based, multiplexed-readout assay that uses HepG2, a human liver cell line, with measurements taken at 24 hours after chemical dosing in a 24-well plate.ATG_HNF6_CIS is one of 52 assay component(s) measured or calculated from the ATG_CIS assay. It is designed to make measurements of mRNA induction, a form of inducible reporter, as detected with fluorescence intensity signals by Reverse transcription polymerase chain reaction (RT-PCR) and Capillary electrophoresis technology.Data from the assay component ATG_HNF6_CIS was analyzed into 1 assay endpoint. This assay endpoint, ATG_HNF6_CIS, was analyzed with bidirectional fitting relative to DMSO as the negative control and baseline of activity. Using a type of inducible reporter, measures of mRNA for gain or loss-of-signal activity can be used to understand the reporter gene at the transcription factor-level as they relate to the gene ONECUT1. Furthermore, this assay endpoint can be referred to as a primary readout, because this assay has produced multiple assay endpoints where this one serves a reporter gene function. To generalize the intended target to other relatable targets, this assay endpoint is annotated to the dna binding intended target family, where the subfamily is homeobox protein.
Human liver HepG2 cells are transiently transfected with multiple reporter transcription units (MRTUs) in 6-well plates using FuGene 6 reagent (Roche; 3 ml FuGene/1 mg DNA). The MRTU constructs are regulated by a cis-regulating element (promoter). […] A major difference between the CIS and TRANS system is that in CIS activities of endogenous TFs are measured, whereas the TRANS assay evaluates changes in activities of exogenous, chimeric NR-Gal4 proteins. […] At the end of 24 hour incubation, total RNA was isolated using TriZol reagent (Invitrogen). The isolated RNA is then reverse-transcribed using oligo(dT) primer and Mo-MLV reverse transcriptase (Invitrogen) with DNAse I (Ambion) treatment for 30 min. The one-tenth of the produced cDNA was amplified by PCR using Taq DNA polymerase (Invitrogen) and two reporter sequence-specific primers. The PCR products were fluorescently labeled by primer extension with 6-arboxyfluorescein (6-FAM) 5'-labeled reporter sequence-specific primer (2 min at 95 C, 20 s at 68 C and 10 min at 72 C) and these products were digested with 5U of HpaI (New England Biolabs) for 2h at 37 C. The fragments were purified using Qiaquick PCR columns (Qiagen), analyzed on an ABI 3130xL genetic analyzer (Applied Biosystems) with peak positions identified by using a set of X-rhodamine (ROX)-labeled MapMarker1000 molecular weight standards (BioVentures). The raw capillary electrophoresis data was processed using Attagraph software (Attagene).
In the case of `S=P(N1CC1)(N1CC1)N1CC1`, the result was inactive. On the same count and under the same terms, next, `CCCCOC(=O)c1ccccc1`: “inactive”; `COc1cc2c(c(OC)c1OC)-c1ccc(OC)c(=O)cc1[C@@H](NC(C)=O)CC2`: “inactive”. Still for that read-out and setting: next, `NC(=O)NN=Cc1ccc([N+](=O)[O-])o1`: “inactive”.

`OC[C@H]1O[C@@](CO)(O[C@H]2O[C@H](CO)[C@@H](O)[C@H](O)[C@H]2O)[C@@H](O)[C@@H]1O`: the result was inactive. Same read-out and setting: the entry for `CCCCCCOC(=O)CC(CC(=O)OCCCCCC)(OC(=O)CCC)C(=O)OCCCCCC` is “inactive”. Still for that read-out and setting: next, `OCCNCCO`: “inactive”; `O=C(O)c1ccc2c(c1)nc(C(=O)NC1CCN(C3CC3)CC1)n2Cc1cc(-c2ccc(Cl)s2)on1`: “inactive”; `Cc1nc(-c2ccccn2)ncc1C(=O)Nn1cc(C)c2cc(F)ccc21`: “inactive”. Still for that read-out and setting: next, `c1ccc(C(O[C@@H]2CCCN(CCc3ccc4c(c3)OCO4)C2)c2ccccc2)cc1`: “inactive”. In the case of `OC(O)(C(F)C(O)(O)C(F)(F)F)C(F)(F)F`, the compound was classed as inactive. On the same count and under the same terms, next, `CC[C@H](C)C(=O)O[C@H]1C[C@H](O)C=C2C=C[C@H](C)[C@H](CC[C@@H](O)C[C@@H](O)CC(=O)O)[C@H]21`: “inactive”; `C[C@@H](Oc1ccc(CNC(=O)c2cccnc2Oc2ccc3c(c2)OCO3)c(F)c1)C(=O)O`: “inactive”. The same measure, in the same setting: next, `O=S1(=O)CCCO1`: “inactive”; `OCc1ccccc1`: “inactive”; `CC(C)CCCCCCOC(=O)C1CCCCC1C(=O)OCCCCCCC(C)C` (stereo not given): “inactive”. On the same count and under the same terms, next, `OC(CCl)CCl`: “inactive”; `CCCCCCCCN(C)C`: “inactive”. For the compound `Cc1ccc(S(=O)(=O)NC(=O)NN2CCCCCC2)cc1`, the compound was classed as inactive. On the same count and under the same terms, next, `OCC(CO)(CO)CO`: “inactive”. The same measure, in the same setting: next, `O=C(NO)C1(NS(=O)(=O)c2ccc(Oc3ccc(F)cc3)cc2)CCOCC1`: “inactive”; `FC(F)(F)C(F)(F)C(F)(F)C(F)(F)C(F)(F)C(F)(F)I`: “inactive”; `CC(C)CC(C)O` (stereo not given): “inactive”. Turning to `CCCCCCCCCCCCCCO`, the AC50 was 177 µM (active). Take `CCCCC(CC)C(=O)OCCOCCOCCOC(=O)C(CC)CCCC` (stereo not given): the compound was classed as inactive. `COS(C)(=O)=O`: the result was inactive. Consider `O=C(O)c1cccc(C[C@@H]2COc3ccc(OCc4nc5cc(F)ccc5s4)cc3[C@@H]2O)c1`, for which the compound was called inactive. For the compound `O=C(O)[C@H](O)[C@@H](O)C(=O)O`, the outcome was inactive.

Turning to `C[C@]12C=CC(=O)C=C1CC[C@H]1[C@@H]3C[C@@H](O)[C@](O)(C(=O)CO)[C@@]3(C)C[C@H](O)[C@@]12F`, the outcome was inactive. Still for that read-out and setting: the entry for `CCCc1ccccc1` is “inactive”; for `OCCC(F)(F)C(F)(F)C(F)(F)C(F)(F)F` it is “inactive”. Same read-out and setting: next, `CC(=O)c1ccccc1`: “inactive”; `CCCCCOC(C)=O`: “inactive”. Still for that read-out and setting: the entry for `c1ccc2cc3ccccc3cc2c1` is “inactive”; for `O=C(Cl)C(F)(F)C(F)(F)C(F)(F)C(=O)Cl` it is “inactive”.

As for `c1ccc2c(c1)-c1cccc3c1c-2cc1ccccc13`, the compound was called inactive.

For `NNC(=O)c1ccncc1`, the outcome was inactive. In the case of `Cc1nccn1-c1ccc(Sc2cccc(C3(C(N)=O)CCOCC3)c2)cc1`, the AC50 was 7.22 µM (active). Take `CCCCCCCCCCCCCCCCOS(=O)(=O)O`: the compound was called inactive.

For the compound `NC(=O)N1c2ccccc2C=Cc2ccccc21`, the result was inactive.
